Results: PubChem BioAssay (EPA / NIEHS)
Values joined by “and” are separate entries in the source; they are usually repeats but may differ in a detail not shown here. Equal values may be shown once. Records with an inconclusive call do not appear. More than one record can exist for a structure, and the calls need not agree. Active and inactive are the calls of the source. Rule for the calls, unless noted: active = hit-call score of the fitted dose curve at least 0.9, where 1 is the maximum; inactive = score below 0.9.

Columns and labels:
[1] = read-out: TIMP metallopeptidase inhibitor 2 (TIMP2), TIMP2 (gene 7077); assay: BSK_hDFCGF_TIMP2: BioMAP Diversity Plus: hDFCGF Assay for TIMP metallopeptidase inhibitor 2 (TIMP2) Biomarker Activity (AID 2284289); settings: primary human foreskin fibroblasts
Outline: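 Primary human foreskin fibroblasts in the hDFCGF system, dosed for 24 h; TIMP-2 level measured by ELISA, fitted in the positive direction against DMSO; cytotoxicity checked in parallel by sulforhodamine B total protein staining.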

[2] = read-out: Interleukin-1 alpha (IL1a), IL1A (gene 3552); assay: BSK_IMphg_IL1a: BioMAP Diversity Plus: IMphg Assay for Interleukin-1 alpha (IL1a) Biomarker Activity (AID 2284290); settings: primary human endothelial cells with macrophages
Outline: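 Human venular endothelial cells co-cultured with macrophages, IMphg system. IL-1α is measured by ELISA 24 h after dosing and fitted in the positive direction against DMSO. Cytotoxicity is assessed by SRB staining of parallel cultures.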

[3] = read-out: E-selectin (Homo sapiens) (UniProt P16581); assay: BSK_IMphg_ESelectin: BioMAP Diversity Plus: IMphg Assay for Eselectin Biomarker Activity (AID 2284291); settings: primary human endothelial cells with macrophages
Outline: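 Human venular endothelial cell–macrophage co-culture, E-selectin measured by ELISA 24 h after chemical dosing. Signal fitted in the positive direction against DMSO as negative control and baseline.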

[4] = BSK_IMphg_SRB: Viability Assessment in the BioMAP Diversity Plus: IMphg Assay (AID 2284292); settings: primary human endothelial cells with macrophages;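 note: measured one day after compound addition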
Outline: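 Human venular endothelial cells with macrophages, 24 h after chemical dosing; total protein by 0.1% SRB staining after 10% TCA fixation, read at 560 nm. Positive-direction fitting versus DMSO baseline.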

[5] = read-out: Macrophage colony-stimulating factor (MCSF), CSF1 (gene 1435); assay: BSK_IMphg_MCSF: BioMAP Diversity Plus: IMphg Assay for Macrophage colony-stimulating factor (MCSF) Biomarker Activity (AID 2284293); settings: primary human endothelial cells with macrophages
Outline: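 Co-culture of human venular endothelial cells and macrophages, 24 hours of chemical exposure. M-CSF quantified by ELISA, with parallel SRB total-protein staining for cytotoxicity; activity fitted relative to DMSO.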

[6] = BSK_IMphg_SRB.Mphg: Macrophage Viability Assessment in the BioMAP Diversity Plus: IMphg Assay (AID 2284295); settings: primary human endothelial cells with macrophages
Outline: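 Venular endothelial cells co-cultured with macrophages, read 24 h after dosing. Total protein measured by 0.1% SRB staining after 10% TCA fixation, absorbance at 560 nm. Fitted in positive direction against DMSO baseline.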

[7] = read-out: Thrombomodulin, THBD (gene 7056); assay: BSK_LPS_Thrombomodulin: BioMAP Diversity Plus: LPS Assay for Thrombomodulin Biomarker Activity (AID 2284296); settings: primary human HUVEC with PBMC
Outline: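 Human umbilical vein endothelial cells co-cultured with PBMC and stimulated with LPS; cell-surface thrombomodulin measured by ELISA 24 hours after compound. Gain or loss versus DMSO; cytotoxicity checked by SRB staining in parallel cultures.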

[8] = read-out: CD69, CD69 (gene 969); assay: BSK_LPS_CD69: BioMAP Diversity Plus: LPS Assay for CD69 Biomarker Activity (AID 2284303); settings: primary human HUVEC with PBMC
Outline: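 Human umbilical vein endothelial cells co-cultured with PBMC under LPS stimulation, chemical exposure 24 h; cell-surface CD69 measured by ELISA and fitted in the positive direction versus DMSO.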

[9] = test system: TTR (gene 7276); assay: CCTE_GLTED_hTTR_0.5uM: CCTE's human Transthyretin (hTTR) Inhibition Assay, with 0.5uM TTR, Great Lakes Toxicology and Ecology Division (GLTED) Lab (AID 2284320)
Outline: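 Cell-free displacement assay in which human TTR at 0.5 uM was incubated with test chemical for 2 h. Displacement of the ANSA probe was read by fluorescence at 380 nm excitation/475 nm emission. Loss of signal was fitted in the positive direction versus DMSO.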

[10] = CCTE_Mundy_HCI_iCellGluta_NOG_NeuriteCount: CCTE's Neurite Outgrowth Assay in iCellGluta cells for Neurite Count, Mundy Lab (AID 2284342; active = hit-call score of the fitted dose curve at least 0.9, where 1 is the maximum;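 note: chemical exposure about 48 hours starting 2 hours after plating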)
[11] = Tanguay_ZF_120hpf_CRAN: Oregon State University Tanguay Lab 120 Hour Post-fertilization zebrafish Assay for Craniofacial Malformation (AID 2284397)
Outline: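 Dechorionated Tropical 5D wild-type zebrafish embryos, one per well, were statically exposed from 6 to 120 hpf at 28C in 0.64% DMSO, with 5uM trimethyltin chloride as positive control. Craniofacial malformation was scored present/absent by brightfield microscopy, relative to DMSO.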

[12] = Tanguay_ZF_120hpf_AXIS: Oregon State University Tanguay Lab 120 Hour Post-fertilization zebrafish Assay for Axial Malformation (AID 2284398)
Outline: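 Dechorionated 5D wild-type zebrafish embryos exposed statically, one per well, from 6 to 120 hpf at 28C, 0.64% DMSO. Axial malformation scored as present/absent by brightfield microscopy at 120 hpf; dead embryos not scored.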

[13] = Tanguay_ZF_120hpf_EDEM: Oregon State University Tanguay Lab 120 Hour Post-fertilization zebrafish Assay for Edema Malformation (AID 2284400)
Outline: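 Dechorionated Tropical 5D wild-type embryos, one per well, statically exposed from 6 to 120 hpf at 28C in 0.64% DMSO. Edema scored present/absent by brightfield microscopy at 120 hpf; dead embryos not scored; fit versus DMSO.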

[14] = read-out: Interleukin-10 (IL10), IL10 (gene 3586); assay: BSK_IMphg_IL10: BioMAP Diversity Plus: IMphg Assay for Interleukin-10 (IL10) Biomarker Activity (AID 2284294); settings: primary human endothelial cells with macrophages
Outline: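 Human venular endothelial cells cocultured with macrophages, dosed 24 h; IL-10 measured by ELISA, activity relative to DMSO. Cytotoxicity assessed in parallel cultures by sulforhodamine B total-protein staining.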

[15] = CCTE_Mundy_HCI_iCellGluta_NOG_NeuriteLength: CCTE's Neurite Outgrowth Assay in iCellGluta cells for Neurite Length, Mundy Lab (AID 2284318; active = hit-call score of the fitted dose curve at least 0.9, where 1 is the maximum)
Outline: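 Automated high-content imaging of betaIII-tubulin (Alexa Fluor-488) and Hoechst-stained cells gave neurite length, normalized to the DMSO baseline.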

[16] = test system: SERPINA7 (gene 6906); assay: CCTE_GLTED_hTBG: CCTE's human Thyroxine-binding Globulin (TBG) Inhibition Assay, Great Lakes Toxicology and Ecology Division (GLTED) Lab (AID 2284343; active = hit-call score of the fitted dose curve at least 0.9, where 1 is the maximum;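 note: active chemicals lower fluorescence versus DMSO baseline by displacing probe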)
Outline: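 Cell-free binding assay in which human TBG is incubated with test chemical for 2 hours and displacement of the fluorescent probe ANSA is read at 380 nm excitation/475 nm emission. Activity is fitted against DMSO as the negative control.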

Measured: AC50

E-selectin (Homo sapiens), sequence (P16581 whole entry, looked up): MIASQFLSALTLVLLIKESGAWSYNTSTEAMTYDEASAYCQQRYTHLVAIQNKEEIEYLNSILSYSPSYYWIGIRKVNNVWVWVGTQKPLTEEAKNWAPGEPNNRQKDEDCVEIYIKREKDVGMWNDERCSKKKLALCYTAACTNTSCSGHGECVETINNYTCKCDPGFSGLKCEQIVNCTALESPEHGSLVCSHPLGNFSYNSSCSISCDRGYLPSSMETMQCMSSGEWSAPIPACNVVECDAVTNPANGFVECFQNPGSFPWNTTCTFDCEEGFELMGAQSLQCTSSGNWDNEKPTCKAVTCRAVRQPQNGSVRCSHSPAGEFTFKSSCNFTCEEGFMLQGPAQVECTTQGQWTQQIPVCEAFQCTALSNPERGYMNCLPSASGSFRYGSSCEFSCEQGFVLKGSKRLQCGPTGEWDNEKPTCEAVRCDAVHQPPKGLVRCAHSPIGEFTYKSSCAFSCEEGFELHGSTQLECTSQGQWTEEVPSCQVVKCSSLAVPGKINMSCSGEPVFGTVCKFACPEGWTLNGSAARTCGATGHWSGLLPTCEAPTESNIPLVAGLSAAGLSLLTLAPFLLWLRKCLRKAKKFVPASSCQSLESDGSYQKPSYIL

O=S(=O)(O)CCC(F)(F)C(F)(F)C(F)(F)C(F)(F)C(F)(F)C(F)(F)C(F)(F)C(F)(F)F
inactive: [1] | [2] | [3] | [4] | [5] | [6] | [7] | [8] | [10] | [12] | [13]
active: [3] 21.3 µM | [7] 8.71 µM | [9] 8.98 µM | [11] 89.2 µM

C=CC(=O)OCC(F)(F)C(F)(F)C(F)(F)C(F)(F)C(F)(F)C(F)(F)C(F)(F)C(F)F
active: [6] 7.9 µM | [7] 26.9 µM | [8] 23.2 µM | [9] 1.84 µM
inactive: [1] | [2] | [3] | [4] | [5] | [14] | [6] | [7] | [8] | [11] | [12] | [13]

O=C(O)C(F)(F)C(F)(F)C(F)(F)C(=O)O
not listed: [9] | [10] | [15] | [16]
inactive: all other assays above

NC(O)(C(F)(F)F)C(F)(F)F
active: [8] 1.45 µM
inactive: [1] | [2] | [3] | [4] | [5] | [6] | [7] | [8] | [15] | [10] | [11] | [12] | [13]

O=C(F)C1(F)C(F)(F)C(F)(F)C(F)(F)C(F)(F)C1(F)F
active: [9] 32.9 µM
not listed: [14] | [16]
inactive: all other assays above

NC(=O)C(F)(F)C(F)(F)C(F)(F)C(F)(F)C(N)=O
inactive: [1] | [2] | [3] | [4] | [5] | [6] | [7] | [8] | [15] | [10] | [11] | [12] | [13]
active: [1] 220 nM | [7] 0.598 µM | [9] 44.1 µM

OCC(F)(F)C(F)(F)C(F)(F)C(F)(F)C(F)(F)C(F)(F)C(F)(F)C(F)(F)CO
active: [2] 47.6 µM and 50.3 µM | [3] 51.5 µM and 36.1 µM | [4] 52.9 µM and 54 µM | [5] 39.7 µM | [6] 46 µM and 39.8 µM | [9] 2.78 µM
inactive: [1] | [5] | [7] | [8] | [11] | [12] | [13]

C=CC(=O)OCC(F)(F)C(F)(F)C(F)(F)COC(=O)C=C
active: [2] 45 µM | [3] 40 µM and 33.5 µM | [4] 43.8 µM | [6] 39.4 µM | [7] 8.08 µM and 7.99 µM | [8] 15.9 µM and 10.5 µM | [9] 0.424 µM | [11] 18.6 µM | [13] 20.9 µM
inactive: [1] | [2] | [4] | [5] | [6] | [10] | [12]

O=C(O)C(F)(F)C(F)(F)C(F)(F)C(F)(F)C(F)(F)C(F)(F)C(F)F
active: [1] 957 nM | [9] 0.275 µM | [16] 26.5 µM
inactive: [1] | [2] | [3] | [4] | [5] | [6] | [7] | [8]

OCCCC(F)(F)C(F)(F)C(F)(F)C(F)(F)C(F)(F)C(F)(F)C(F)(F)C(F)(F)F
inactive: [15] | [10] | [11] | [12] | [13]
active: [1] 19 µM and 14.6 µM | [2] 47.7 µM and 51 µM | [3] 14.3 µM and 11.4 µM | [4] 47.2 µM and 31 µM | [5] 44.4 µM and 42.1 µM | [6] 16.7 µM and 30 µM | [7] 52.8 µM and 52.3 µM | [8] 22.1 µM and 43.1 µM
